The results in this text go back to PubChem BioAssay (NCATS).

In test [1] the target is Cellular tumor antigen p53 (Homo sapiens) (UniProt P04637). Put plainly: Primary qHTS for small molecule compounds that upregulate eGFP-tagged delta133p53alpha (in N-terminal) cells. (AID 2060322). Also: nearly all actives have a fitted effect of over 75% in size. Also: potency is read from the fitted curve at half-maximal effect.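 As to activation: series mostly up to about 56 µM; 0% = DMSO vehicle and 100% = reference activator.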 Conditions: NCI-H358 eGFP-delta133p53alpha fluorescence, 24 h; activation: stronger effect = higher value. The method, boiled down: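 NCI-H358 cells pre-induced 24 h with 10 ng/ml doxycycline to express N-terminal eGFP-delta133p53alpha, then dosed 24 h at 37C without doxycycline; fixed, Hoechst-stained, GFP intensity by laser scanning cytometry, normalized to DMSO (0%) and 57.5 uM 5-azacytidine (100%).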
In general terms: qHTS replaces the single test concentration by a dilution series.

The target of test [2] is Aldehyde dehydrogenase, mitochondrial (Homo sapiens) (UniProt P05091). Put plainly: qHTS for Inhibitors of the Aldehyde Dehydrogenase Family (ALDH2) Primary screen (AID 2061308).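 Also: plate controls were vehicle for no effect and reference inhibitor for full effect; nearly all actives have a fitted effect of over 55% in size.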
Test [3] has as its target Retinaldehyde dehydrogenase 3 (Homo sapiens) (UniProt P47895). In words: qHTS for Inhibitors of the Aldehyde Dehydrogenase Family (ALDH1A3) Primary screen (AID 2061315).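 Also: plate controls were DMSO vehicle for no effect and reference inhibitor for full effect.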
Test [4] in a line: BET inhibitor-based combinations targeting novel dependencies in MECOM-rearranged (r) AML: SET-2 cell line (AID 2202231). Also: nearly all actives have a fitted effect of over 35% in size. Also: potency is read from the fitted curve at half-maximal effect.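 As to viability: plate controls were DMSO treated cells for no effect and wells without cells for full effect.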 Conditions: SET-2 AML cells viability, CellTiter-Glo luminescence, 48 h; viability: stronger effect = lower value, concentration not given here. The method, boiled down:
(§1)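 Each compound was tested at eleven concentrations on cells seeded at 500/well. After two days' incubation, ATP-based luminescence reported viability; responses relative to DMSO and blank wells yielded AUC and cell-line-centred Z-AUC.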
A general note: In ATP-based viability assays light output follows the ATP content of the culture.

The nature of test [5]: BET inhibitor-based combinations targeting novel dependencies in MECOM-rearranged (r) AML: OCI-AML3 cell line (AID 2202232). Also: potency is read from the fitted curve at half-maximal effect; nearly all actives have a fitted effect of over 35% in size. The settings on record: Potency: OCI-AML3 viability. In outline:
as §1

Test [6] can be described thus: BET inhibitor-based combinations targeting novel dependencies in MECOM-rearranged (r) AML: MV-4-11 cell line (AID 2202233). Also: potency is read from the fitted curve at half-maximal effect; nearly all actives have a fitted effect of over 45% in size. In outline:
(§2)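 First, 500 cells per well were seeded; next, drugs were pinned as 11-point doses; then plates sat 48 hr in the incubator; finally CellTiter-Glo was added and luminescence read, with AUC and Z-AUC computed.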

A short description of test [7]: BET inhibitor-based combinations targeting novel dependencies in MECOM-rearranged (r) AML: HNT-34 cell line (AID 2202234). Also: potency is read from the fitted curve at half-maximal effect; nearly all actives have a fitted effect of over 35% in size. The method, boiled down: as §2
The nature of test [8]: BET inhibitor-based combinations targeting novel dependencies in MECOM-rearranged (r) AML: UCSD-AML1 cell line (AID 2202235). Also: potency is read from the fitted curve at half-maximal effect; nearly all actives have a fitted effect of over 40% in size. In outline: as §2
Test [9] can be described thus: BET inhibitor-based combinations targeting novel dependencies in MECOM-rearranged (r) AML: AML-191 cell line (AID 2202236; also: potency is read from the fitted curve at half-maximal effect; nearly all actives have a fitted effect of over 35% in size). The method, boiled down:
as §1

A short description of test [10]: BET inhibitor-based combinations targeting novel dependencies in MECOM-rearranged (r) AML: AML-194 cell line (AID 2202237; also: potency is read from the fitted curve at half-maximal effect; nearly all actives have a fitted effect of over 40% in size). In outline: as §1

Several values for one entry are separate records, joined by “and”; a condition that tells them apart may be missing. Identical values can stand only once. Records with an inconclusive call do not appear. Activity calls are given as the source filed them. Calls follow the shape of the dose curve; as a rule, active = well fitted curve in the direction sought with a large enough effect; inconclusive = small, poorly fitted or top-dose-only effect, or another doubt; inactive = no such curve, though single readings can be large; an effect the other way counts as inactive or inconclusive.

Chain of Cellular tumor antigen p53 (Homo sapiens) (P04637 whole entry, looked up): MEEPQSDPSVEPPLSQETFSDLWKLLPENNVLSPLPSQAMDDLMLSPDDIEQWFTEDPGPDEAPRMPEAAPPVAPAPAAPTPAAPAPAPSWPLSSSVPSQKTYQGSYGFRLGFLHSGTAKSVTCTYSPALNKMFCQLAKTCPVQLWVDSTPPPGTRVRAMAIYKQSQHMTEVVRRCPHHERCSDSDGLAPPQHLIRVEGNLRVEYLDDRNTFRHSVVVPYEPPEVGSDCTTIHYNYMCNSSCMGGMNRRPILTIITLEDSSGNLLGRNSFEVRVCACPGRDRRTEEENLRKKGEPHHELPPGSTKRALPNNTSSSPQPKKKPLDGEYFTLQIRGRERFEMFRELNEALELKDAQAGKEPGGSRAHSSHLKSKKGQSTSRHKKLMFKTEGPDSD

In the case of `CCn1nnc2c(N3CCOCC3)nc(-c3ccc(NC(=O)Nc4ccc(C(=O)N5CCN(C)CC5)cc4)cc3)nc21`, in [1], the activation was 37.4% (inactive) and 20.5% (inactive). The Potency entry in [2] and in test [3] was “inactive” throughout. Also, the Potency in test [4] was 1.86 µM (active); in test [5], 0.263 µM (active); in test [6] it was 166 nM (active); in [7], 0.148 µM (active); in test [8] it was 0.186 µM (active).
`Cn1cnc2c(F)c(Nc3ccc(Br)cc3Cl)c(C(=O)NOCCO)cc21`: the activation in test [1] is 24.1% (inactive). The Potency entry in test [2] and in test [3] was “inactive” in each case. Besides, the viability in test [4] was 95.4% (inactive). Moreover, the Potency in test [5] was 0.0295 µM (active).
As to `NC1(Cc2ccc(Cl)cc2)CCN(c2ncnc3[nH]ccc23)CC1`, the activation in [1] is -4.16% (inactive) and 18.8% (inactive). Moreover, the Potency result in test [2] and in test [3] was “inactive” throughout. Further, the Potency in test [4] is 14.8 µM (active); in test [5], 6.61 µM (active); in test [6] it was 7420 nM (active); in test [7], 7.42 µM (active); in [8], 5.25 µM (active).
As to `Cc1ccc(C(N)=O)cc1Nc1nccc(-c2cn(C(C)C)c3cnccc23)n1`, the Potency in test [1] is 10.9 µM (active); in test [4], 7.42 µM (active); in [5] it was 7.42 µM (active); in test [6] it was 83.3 nM (active); in [7], 2.95 µM (active); in test [8] it was 4.68 µM (active). The Potency in test [9] is 5.25 µM (active); in test [10] it was 8.33 µM (active). For the same molecule, the Potency entry in test [2] and in test [3] was “inactive” throughout.
In the case of `Cn1c(=O)n(-c2ccc(C(C)(C)C#N)cc2)c2c3cc(-c4cnc5ccccc5c4)ccc3ncc21`, the activation in [1] was 13% (inactive) and 27.3% (inactive). The Potency result in [2] and in test [3] was “inactive” each time. Further, the Potency was 0.17 µM (active) in [4]; 0.241 µM (active) in test [5]; 170 nM (active) in test [6]; 0.135 µM (active) in [7]; 0.0428 µM (active) in test [8].
`C[C@@H](Oc1cc(-c2cnn(C3CCNCC3)c2)cnc1N)c1c(Cl)ccc(F)c1Cl`: in [1], the activation is -17.6% (inactive). In addition, the Potency entry in [2] and in test [3] was “inactive” throughout. In addition, the Potency in test [4] was 10.5 µM (active); in test [5] it was 5.9 µM (active); in test [6] it was 2350 nM (active); in test [7], 1.18 µM (active); in [8], 1.66 µM (active); in test [9], 1.18 µM (active). The Potency in test [10] is 1.48 µM (active).
Consider `CCN1CCN(Cc2ccc(Nc3ncc(F)c(-c4cc(F)c5nc(C)n(C(C)C)c5c4)n3)nc2)CC1`, for which the Potency is 12 µM (active) in test [1]; 5.9 µM (active) in [4]; 23.5 µM (active) in test [5]; 296 nM (active) in test [6]; 5.9 µM (active) in [7]; 0.662 µM (active) in test [8]. Also, the Potency in test [9] was 2.95 µM (active). Moreover, the Potency result in [2] and in test [3] was “inactive” each time.
As to `CC(=O)Nc1cccc(-n2c(=O)n(C3CC3)c(=O)c3c(Nc4ccc(I)cc4F)n(C)c(=O)c(C)c32)c1`, the activation in test [1] is -5.24% (inactive) and -3.57% (inactive). Besides, the Potency entry in test [2] and in test [3] was “inactive” in each case. Moreover, in [4], the viability is 89.5% (inactive).
Turning to `CC(C)c1cnn2c(NCc3ccccc3)cc(N[C@@H](CO)[C@H](O)CO)nc12`, the Potency in test [1] was 544 nM (active) and 1.51 µM (active); in test [4] it was 0.296 µM (active); in test [5] it was 0.468 µM (active); in [6], 372 nM (active); in test [7], 0.296 µM (active); in [8] it was 0.372 µM (active). The Potency in test [9] was 0.296 µM (active); in [10], 0.372 µM (active). Further, the Potency result in test [2] and in [3] was “inactive” throughout.
Turning to `OCCCNc1cc(-c2ccnc(Nc3cccc(Cl)c3)n2)ccn1`, the Potency is 172 nM (active) and 301 nM (active) in test [1]; 0.132 µM (active) in test [4]; 0.118 µM (active) in test [5]; 132 nM (active) in test [6]; 0.132 µM (active) in [7]; 0.0833 µM (active) in [8]. In [9], the Potency was 0.0934 µM (active). The Potency entry in test [2] and in test [3] was “inactive” throughout.
With `COc1cc2c(Nc3ccc(Cl)c(Cl)c3F)ncnc2cc1OCC1C[C@@H]2CN(C)C[C@@H]2C1` (stereo partly drawn), the Potency is 13.5 µM (active) and 19.3 µM (active) in [1]; 23.5 µM (active) and 20.9 µM (active) in test [4]; 18.6 µM (active) and 13.2 µM (active) in test [5]; 5.9 µM (active) and 5.25 µM (active) in test [6]; 1.05 µM (active) and 1.18 µM (active) in test [7]; 9.34 µM (active) in [8]. Moreover, the Potency in test [9] is 14.8 µM (active) and 10.5 µM (active); in [10], 13.2 µM (active) and 10.5 µM (active). Also, the Potency entry in test [2] and in [3] was “inactive” in each case.
For the molecule `CC(=O)NC(C)c1ccc(Oc2ccc(OC(C)C)cc2)cc1` (stereo not drawn), in test [1], the activation was 15.3% (inactive). Besides, the Potency entry in [2] and in test [3] was “inactive” throughout. The viability in test [4] was 87.6% (inactive).
On to `COCCCc1sc(-c2ccccc2)nc1C(=O)Nc1ccccc1-c1nc2cc(CN3CCCC3)cnc2s1`, for which, in test [1], the activation was -4.33% (inactive). Moreover, the Potency result in test [2] and in test [3] was “inactive” throughout. For the same molecule, the viability in test [4] was 121% (inactive). In addition, the Potency in test [5] is 9.1 µM (active).
For the molecule `CO[C@H]1C[C@@H]2CC[C@@H](C)[C@@](O)(O2)C(=O)C(=O)N2CCCC[C@H]2C(=O)O[C@H]([C@H](C)C[C@@H]2CC[C@@H](OP(C)(C)=O)[C@H](OC)C2)CC(=O)[C@H](C)/C=C(\C)[C@@H](O)[C@@H](OC)C(=O)[C@H](C)C[C@H](C)/C=C/C=C/C=C/1C`, in test [1], the activation was 3% (inactive). Further, the Potency entry in test [2] and in test [3] was “inactive” in each case. Further, the Potency was 23.5 µM (active) in test [4]; 23.5 µM (active) in [5]; 14800 nM (active) in test [6]; 1.48 µM (active) in test [7]; 0.0033 µM (active) in test [8].

Broadly, the viability is a read-out of living cells in per cent, often relative to untreated cells.
